# Assay results reported in PubChem BioAssay.
# Active and inactive are the calls of the source. Rule as the data show it, unless noted: active = inhibition above about 30%; inactive = the rest.
# Target: Nuclear receptor coactivator 3 (Homo sapiens) (UniProt Q9Y6Q9)
# Assay: SRC3 coactivator transcriptional activity inhibitors, confirmation, cell-based, luminescence, quadruplicate (AID 588792;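 active = mean inhibition over 43.08%, the solvent-only control mean plus 3 SD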;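 also: 0% = DMSO treated cells and 100% = gossypol at 36 µM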)
# Settings: HEK293 GAL4-SRC3 luciferase reporter, at 3.6 µM, active compounds read high
# Nuclear receptor coactivator 3 (Homo sapiens), sequence (Q9Y6Q9 whole entry, looked up): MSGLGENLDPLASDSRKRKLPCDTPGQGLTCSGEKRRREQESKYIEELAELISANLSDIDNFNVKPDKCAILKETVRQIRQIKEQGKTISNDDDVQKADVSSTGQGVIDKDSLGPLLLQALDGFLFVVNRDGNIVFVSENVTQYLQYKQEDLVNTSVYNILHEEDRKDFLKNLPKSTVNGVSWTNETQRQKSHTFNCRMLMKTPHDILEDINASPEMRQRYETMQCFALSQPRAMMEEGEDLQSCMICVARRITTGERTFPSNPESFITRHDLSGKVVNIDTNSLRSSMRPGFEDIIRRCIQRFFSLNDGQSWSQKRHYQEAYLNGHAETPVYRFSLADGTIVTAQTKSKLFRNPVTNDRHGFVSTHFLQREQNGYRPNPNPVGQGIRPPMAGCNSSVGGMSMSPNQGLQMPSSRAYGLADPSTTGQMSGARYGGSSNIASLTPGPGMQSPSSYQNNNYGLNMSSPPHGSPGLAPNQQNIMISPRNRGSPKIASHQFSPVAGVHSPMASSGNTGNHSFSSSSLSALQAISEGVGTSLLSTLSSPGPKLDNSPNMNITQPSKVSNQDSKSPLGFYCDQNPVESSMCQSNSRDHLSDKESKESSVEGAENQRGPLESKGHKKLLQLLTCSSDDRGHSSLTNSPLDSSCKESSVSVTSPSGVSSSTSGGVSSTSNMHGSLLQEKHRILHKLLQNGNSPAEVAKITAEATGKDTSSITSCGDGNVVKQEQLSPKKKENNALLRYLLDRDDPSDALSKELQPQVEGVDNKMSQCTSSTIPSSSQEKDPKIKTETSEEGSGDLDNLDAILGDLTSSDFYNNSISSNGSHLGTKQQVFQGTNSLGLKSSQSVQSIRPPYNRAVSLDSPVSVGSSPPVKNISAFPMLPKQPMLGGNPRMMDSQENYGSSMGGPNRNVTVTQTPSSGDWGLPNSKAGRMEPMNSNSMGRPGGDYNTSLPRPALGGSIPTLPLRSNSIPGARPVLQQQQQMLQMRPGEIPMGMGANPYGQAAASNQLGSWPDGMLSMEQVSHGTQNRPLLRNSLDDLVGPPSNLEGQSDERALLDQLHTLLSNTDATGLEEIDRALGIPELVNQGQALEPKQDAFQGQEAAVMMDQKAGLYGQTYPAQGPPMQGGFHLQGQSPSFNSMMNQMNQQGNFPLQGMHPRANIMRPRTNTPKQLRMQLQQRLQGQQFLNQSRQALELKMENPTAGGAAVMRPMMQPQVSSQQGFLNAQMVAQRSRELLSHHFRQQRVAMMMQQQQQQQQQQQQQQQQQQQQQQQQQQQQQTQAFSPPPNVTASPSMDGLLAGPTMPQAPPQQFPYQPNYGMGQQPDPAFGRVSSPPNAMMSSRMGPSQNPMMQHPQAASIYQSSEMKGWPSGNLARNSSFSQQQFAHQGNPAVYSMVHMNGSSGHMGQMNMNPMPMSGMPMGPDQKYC
row,Compound,inhibition
1,CCCCn1c(CCl)nc2cc(S(=O)(=O)N3CCOCC3)ccc21,71.6% (active)
2,CCN(CC)S(=O)(=O)c1cccc(C(=O)N/N=C(\C)c2ccc(O)cc2O)c1,66.7% (active)
3,C=C(C(=O)c1ccccc1)C(C)C(=C)C(=O)c1ccccc1,44.4% (active)
4,CC(=O)CSc1ccc(-c2nc3cc(C)c(C)cc3[nH]2)cn1,22.4% (inactive)
5,CC(=O)OCCN1c2ccccc2Sc2cnccc21,43.4% (active)
6,O=C(NCCCn1ccnc1)c1ccc(N2CCCCCC2)c([N+](=O)[O-])c1,50.3% (active)
7,Cc1cc(Sc2nnc(N)s2)c2ccccc2n1,-6.91% (inactive)
8,COCC1CCN(C(=O)c2cc(COc3cccc4cnccc34)on2)CC1,11.1% (inactive)
9,COc1cc(/C=C/C(=O)c2ccc3c(c2)OCCO3)cc(Br)c1OCC(=O)N(C)C,76.6% (active)
10,CC(C)(C)C(=O)Nc1ccc(-c2cc3cc(Cl)ccc3o2)cc1,-53% (inactive)
11,COc1cc(/C=C/C(=O)c2ccc(F)cc2)cc(OC)c1OC,50.5% (active)
12,Cc1ccc(C(=O)NNC(=O)CCCN2C(=O)/C(=C/c3ccccc3Cl)SC2=S)cc1,20.4% (inactive)
13,COc1ccc(-c2csc3ncnc(NCCN4CCOCC4)c23)cc1,34.1% (inactive)
14,Cc1cccc(C)c1NS(=O)(=O)c1ccc(-c2cnc(C3CC3)o2)cc1,43.2% (active)
15,CCN(CC)S(=O)(=O)c1ccc(N/N=C/c2cc(OC)ccc2O)nc1,31.4% (inactive)
16,COc1ccc(N(C(=O)CCl)C(C(=O)NCCc2ccccc2)c2cccs2)cc1Cl (stereo not given),46.4% (active)
17,CCN(CC)c1ccc(-n2c(C)c(C(C)=O)c(C(C)=O)c2C)cc1,4.48% (inactive)
18,Cc1nc([N+](=O)[O-])c(Sc2nc3ccccc3n2C)n1Cc1ccccc1,30.1% (inactive)
19,COC(=O)c1c(C)n(-c2ccc(OC)cc2)c2ccc(O)cc12,41.4% (inactive)
20,CCCCN(CC)Cc1ccc(CNC(=S)Nc2ccc(C)cc2Cl)o1,14.2% (inactive)

row,Compound,inhibition
1,Cc1ccc(-n2nc3c(=O)n(C(C)C(=O)NCCC4=CCCCC4)nc(C)c3c2C)cc1 (stereo not given),22.9% (inactive)
2,CCOc1ccc(C(=O)C(CCC(CN(C)C)C(=O)c2ccc(OCC)cc2)CN(C)C)cc1 (stereo not given),-1.23% (inactive)
3,Cc1ccc(NC(=O)c2ccccc2NS(=O)(=O)c2ccc(F)cc2)cc1S(=O)(=O)N1CCCCC1,12.2% (inactive)
4,O=C(N[C@@H](Cc1ccccc1)C(=O)CCl)OCc1ccccc1,31.5% (inactive)
5,CCc1ccc(-c2nc(CS(=O)CC(=O)NCc3ccco3)c(C)o2)cc1 (stereo not given),10.8% (inactive)
6,CCC(=O)c1ccc(O)c(CC=C(C)C)c1,35.8% (inactive)
7,O=C(c1ccc(S(=O)(=O)c2ccc(F)cc2)c([N+](=O)[O-])c1)N1CCCCCC1,11.4% (inactive)
8,O=C(OCc1ccccc1)c1ccc(NCc2cc(O)ccc2O)cc1,70.6% (active)
9,O=C(O)CCn1c(O)c(C=C2N=c3ccccc3=N2)sc1=S,12.5% (inactive)
10,CC1CCN(c2ccc(-c3cccs3)nn2)CC1,22.9% (inactive)
11,CCOc1cc(/C=C2\COc3ccccc3C2=O)ccc1OCC(=O)N(C)C,17.5% (inactive)
12,O=C(NC(CSCc1ccccc1)C(=O)N/N=C/c1ccc(O)cc1O)c1ccc([N+](=O)[O-])cc1 (stereo not given),31.7% (inactive)
13,Cc1cccc(CN2CCN(C(=O)CCl)CC2)c1,31.7% (inactive)
14,COc1ccc(COC(=O)C2=C(C)NC(=O)NC2c2ccc(OC)cc2)cc1 (stereo not given),11.2% (inactive)
15,O=C(O)c1ccc(N/N=C/c2ccc3c(c2)OCO3)cc1,-1.59% (inactive)
16,Nc1ccc(-c2nc3ccc(C(=O)O)cc3s2)cc1,-24% (inactive)
17,Cc1ccc(-n2c(C)cc(C(=O)COc3cccnc3[N+](=O)[O-])c2C)cc1,34.5% (inactive)
18,O=S(=O)(/C(=C/c1ccc(C(F)(F)F)cc1)c1nc2ccccc2[nH]1)c1ccccc1,61.5% (active)
19,CC(C)C(=O)NC(c1ccco1)c1ccc2cccnc2c1O (stereo not given),32.7% (inactive)
20,Cc1ccc2nc(NC(=O)CSCC(=O)OCC(=O)c3ccc(Br)cc3)sc2c1,36.5% (inactive)

# Test system: transactivating tegument protein VP16 (Human herpesvirus 1), Gal4-VP16 luciferase reporter
# Assay: VP16 transactivation inhibitors, counter-screen for SRC3 inhibitor project, cell-based, luminescence, high throughput (AID 588794)
# Settings: mammalian cells, VP16-driven luciferase reporter luminescence; at 3.6 µM; active compounds read high
row,Compound,inhibition
1,CCCCn1c(CCl)nc2cc(S(=O)(=O)N3CCOCC3)ccc21,34.6% (active)
2,CCN(CC)S(=O)(=O)c1cccc(C(=O)N/N=C(\C)c2ccc(O)cc2O)c1,43.7% (active)
3,C=C(C(=O)c1ccccc1)C(C)C(=C)C(=O)c1ccccc1,33.4% (active)
4,CC(=O)CSc1ccc(-c2nc3cc(C)c(C)cc3[nH]2)cn1,3.79% (inactive)
5,CC(=O)OCCN1c2ccccc2Sc2cnccc21,26.4% (inactive)
6,O=C(NCCCn1ccnc1)c1ccc(N2CCCCCC2)c([N+](=O)[O-])c1,-23.6% (inactive)
7,Cc1cc(Sc2nnc(N)s2)c2ccccc2n1,22.2% (inactive)
8,COCC1CCN(C(=O)c2cc(COc3cccc4cnccc34)on2)CC1,37.7% (active)
9,COc1cc(/C=C/C(=O)c2ccc3c(c2)OCCO3)cc(Br)c1OCC(=O)N(C)C,62.6% (active)
10,CC(C)(C)C(=O)Nc1ccc(-c2cc3cc(Cl)ccc3o2)cc1,-26.2% (inactive)
11,COc1cc(/C=C/C(=O)c2ccc(F)cc2)cc(OC)c1OC,34.7% (active)
12,Cc1ccc(C(=O)NNC(=O)CCCN2C(=O)/C(=C/c3ccccc3Cl)SC2=S)cc1,21.8% (inactive)
13,COc1ccc(-c2csc3ncnc(NCCN4CCOCC4)c23)cc1,37.6% (active)
14,Cc1cccc(C)c1NS(=O)(=O)c1ccc(-c2cnc(C3CC3)o2)cc1,15.3% (inactive)
15,CCN(CC)S(=O)(=O)c1ccc(N/N=C/c2cc(OC)ccc2O)nc1,31% (active)
16,COc1ccc(N(C(=O)CCl)C(C(=O)NCCc2ccccc2)c2cccs2)cc1Cl (stereo not given),41.7% (active)
17,CCN(CC)c1ccc(-n2c(C)c(C(C)=O)c(C(C)=O)c2C)cc1,25.7% (inactive)
18,Cc1nc([N+](=O)[O-])c(Sc2nc3ccccc3n2C)n1Cc1ccccc1,13.4% (inactive)
19,COC(=O)c1c(C)n(-c2ccc(OC)cc2)c2ccc(O)cc12,24.1% (inactive)
20,CCCCN(CC)Cc1ccc(CNC(=S)Nc2ccc(C)cc2Cl)o1,-5.53% (inactive)

row,Compound,inhibition
1,Cc1ccc(-n2nc3c(=O)n(C(C)C(=O)NCCC4=CCCCC4)nc(C)c3c2C)cc1 (stereo not given),47.1% (active)
2,CCOc1ccc(C(=O)C(CCC(CN(C)C)C(=O)c2ccc(OCC)cc2)CN(C)C)cc1 (stereo not given),34.5% (active)
3,Cc1ccc(NC(=O)c2ccccc2NS(=O)(=O)c2ccc(F)cc2)cc1S(=O)(=O)N1CCCCC1,24% (inactive)
4,O=C(N[C@@H](Cc1ccccc1)C(=O)CCl)OCc1ccccc1,40.4% (active)
5,CCc1ccc(-c2nc(CS(=O)CC(=O)NCc3ccco3)c(C)o2)cc1 (stereo not given),-12.6% (inactive)
6,CCC(=O)c1ccc(O)c(CC=C(C)C)c1,23.9% (inactive)
7,O=C(c1ccc(S(=O)(=O)c2ccc(F)cc2)c([N+](=O)[O-])c1)N1CCCCCC1,18.9% (inactive)
8,O=C(OCc1ccccc1)c1ccc(NCc2cc(O)ccc2O)cc1,25.9% (inactive)
9,O=C(O)CCn1c(O)c(C=C2N=c3ccccc3=N2)sc1=S,13.2% (inactive)
10,CC1CCN(c2ccc(-c3cccs3)nn2)CC1,9.04% (inactive)
11,CCOc1cc(/C=C2\COc3ccccc3C2=O)ccc1OCC(=O)N(C)C,28.5% (inactive)
12,O=C(NC(CSCc1ccccc1)C(=O)N/N=C/c1ccc(O)cc1O)c1ccc([N+](=O)[O-])cc1 (stereo not given),34.8% (active)
13,Cc1cccc(CN2CCN(C(=O)CCl)CC2)c1,18.2% (inactive)
14,COc1ccc(COC(=O)C2=C(C)NC(=O)NC2c2ccc(OC)cc2)cc1 (stereo not given),20.8% (inactive)
15,O=C(O)c1ccc(N/N=C/c2ccc3c(c2)OCO3)cc1,-12.1% (inactive)
16,Nc1ccc(-c2nc3ccc(C(=O)O)cc3s2)cc1,-26.4% (inactive)
17,Cc1ccc(-n2c(C)cc(C(=O)COc3cccnc3[N+](=O)[O-])c2C)cc1,-10.3% (inactive)
18,O=S(=O)(/C(=C/c1ccc(C(F)(F)F)cc1)c1nc2ccccc2[nH]1)c1ccccc1,58.3% (active)
19,CC(C)C(=O)NC(c1ccco1)c1ccc2cccnc2c1O (stereo not given),20.6% (inactive)
20,Cc1ccc2nc(NC(=O)CSCC(=O)OCC(=O)c3ccc(Br)cc3)sc2c1,40.5% (active)
